An excerpt weighted towards active compounds, which were near 3% of everything screened.
Chronic BCR inh = qHTS Assay to Find Inhibitors of Chronic Active B-Cell Receptor Signaling; Potency, µM (top dose mostly 46.1 µM), inactives show at the highest dose activity change, negative = inhibition, hits mostly inhibitors; ABC-DLBCL IkBa-CBG/CBR reporter, luminescence ratio, 4 h; actives 0.05% (n = 340,000); active = well fitted inhibition curve with a large enough effect in the signal ratio, with a control signal flat, not every such curve was filed as active; inconclusive = small, poorly fitted or top-dose-only effect, or effect the other way, or a change in a side signal; the % refers to the signal ratio;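 also: potency is read from the fitted curve at half-maximal effect; plate controls were basal doxycycline-induced cells for no effect and cells given 10 µM MG132 for full effect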
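Concentration-response series (up to 46 uM) were applied to TMD8 dual-reporter cells for 4 h at 37C with doxycycline. Green/red ratio, after filter-overlap correction, defined %Activity; red signal alone was normalised to basal cells and zero luminescence.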
KCNH2 3.1 inh = qHTS for Inhibitors of KCHN2 3.1: Mutant qHTS. Potassium voltage-gated channel subfamily H member 2, brain isoform KCNH2 3.1 (human). U2OS KCNH2 3.1, thallium flux FluxOr; stronger effect = lower value. activity change, % (tested at about 1.8 µM). actives 0.95% (n = 340,000);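 active = maximum activity change below -70%; inconclusive = maximum activity change from -70% to -50%; inactive = maximum activity change above -50%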;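 also: thallium influx rate constant from kinetic fluorescence after stimulation buffer; % is scaled to controls: 0 for no effect and ±100 for the full control effect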
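Steps: virus added to U2OS suspension (4 h, RT, dark); medium with 10% FBS added, cells plated, 37 C overnight; FluxOr/Red40 loading buffer 45 min RT; stimulation buffer, 2 min kinetic read; rate constant normalized.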
LDHA inh = qHTS assay for inhibitors of human lactate dehydrogenase | purified LDHA, NADH/diaphorase-resazurin fluorescence; stronger effect = lower value | activity change, % (values are at about 110 or 230 µM) | actives 0.15% (n = 480,000) | L-lactate dehydrogenase A chain (Homo sapiens), P00338; in the data active = activity change below about -30%; inconclusive = mostly about -25% to -30%;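 also: plate controls were DMSO wells for no effect and wells without enzyme for full effect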
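Enzyme activity of human lactate dehydrogenase 5 (2 nM; 0.06 mM NADH, 0.2 mM pyruvate, 5 min, RT) is measured via a resazurin/diaphorase fluorescence readout of residual NADH.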
KCNH2 WT inh = qHTS for Inhibitors of KCHN2 3.1: Wildtype qHTS; Voltage-gated inwardly rectifying potassium channel KCNH2 (Homo sapiens), Q12809; U2OS, BacMam KCNH2, thallium flux FluxOr; stronger effect = lower value; activity change, % at 1.84 µM; actives 0.37% (n = 340,000);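 active = maximum activity change below -70%; inconclusive = maximum activity change between -70% and -50%; inactive = maximum activity change above -50%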; also: % is scaled to controls: 0 for no effect and ±100 for the full control effect
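U2OS cells transduced with wild-type KCNH2 virus are loaded with FluxOr dye for 45 min, and thallium flux is measured in kinetic reads before and after stimulation buffer. Rate constants are normalized to DMSO controls.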
ClpP mod = qHTS Assay for Activators of ClpP | ATP-dependent Clp protease proteolytic subunit (Bacillus subtilis (strain 168)), P80244 | purified B. subtilis ClpP, FRET peptide cleavage, 20 min | Potency, µM (top dose mostly 57.5 µM), for inactives: top-dose activity change, negative = active | actives 1.9% (n = 340,000); active = well fitted falling curve with a large enough effect; inconclusive = small, poorly fitted or top-dose-only effect; inactive = no such curve, though single readings can be large or run the other way; also: potency is read from the fitted curve at half-maximal effect; the source files actives as falling curves though it sought activators and does not explain the sign; nearly all actives have a fitted effect of over 65% in size
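Buffer: 100 mM Tris/HCl pH8, 100 mM KCl, 0.05% low protease BSA, 2.5% glycerol, 0.01% Tween-20. ClpP 10 microg/mL final; 20 min RT; delta FRET normalized to ADEP and DMSO controls.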
ALOX12 inh = Primary qHTS assay for inhibitors of human arachidonate 12S-lipoxygenase (ALOX12): Round 2; actives 1.1% (n = 580,000); Polyunsaturated fatty acid lipoxygenase ALOX12 (Homo sapiens), P18054; purified 12hLO, xylenol orange hydroperoxide absorbance; AID 1671190, 2021; Potency, µM (highest dose often 108 µM), inactives show at the top dose activity change, negative = inhibition, hits mostly inhibitors; active = well fitted inhibition curve with a large enough effect; inconclusive = small, poorly fitted or top-dose-only effect, or another doubt; inactive = no such curve, though single readings can be large or run the other way; also: potency is read from the fitted curve at half-maximal effect; % is scaled to controls: 0 for no effect and ±100 for the full control effect
Target sequence (P18054 whole entry, looked up): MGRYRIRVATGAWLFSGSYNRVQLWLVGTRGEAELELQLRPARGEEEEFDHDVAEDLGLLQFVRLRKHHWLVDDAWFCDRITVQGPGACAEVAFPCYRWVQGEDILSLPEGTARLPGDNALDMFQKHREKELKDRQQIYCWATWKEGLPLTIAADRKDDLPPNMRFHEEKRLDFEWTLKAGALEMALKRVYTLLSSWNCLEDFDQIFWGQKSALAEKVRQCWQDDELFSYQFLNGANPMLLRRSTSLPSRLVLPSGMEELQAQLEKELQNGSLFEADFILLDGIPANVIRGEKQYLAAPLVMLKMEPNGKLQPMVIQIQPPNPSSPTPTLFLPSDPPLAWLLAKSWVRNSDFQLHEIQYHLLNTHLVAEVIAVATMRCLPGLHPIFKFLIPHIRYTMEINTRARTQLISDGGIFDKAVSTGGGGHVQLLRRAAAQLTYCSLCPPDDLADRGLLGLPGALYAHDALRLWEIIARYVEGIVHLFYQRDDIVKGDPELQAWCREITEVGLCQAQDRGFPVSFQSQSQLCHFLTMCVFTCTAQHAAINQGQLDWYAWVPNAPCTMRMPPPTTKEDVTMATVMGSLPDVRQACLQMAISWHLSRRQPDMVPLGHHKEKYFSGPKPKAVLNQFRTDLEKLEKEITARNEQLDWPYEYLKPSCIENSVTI
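Purified human 12hLO (150 nM final) in 25 mM Hepes, 0.01% Triton X-100, pH 7.0 was preincubated 15 min at room temperature with compound. Then 40 uM arachidonic acid was added, 30 min. Hydroperoxide was read by Fe-XO absorbance ratio 573/405 nm.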
The depositor's hits bear a star; u = inconclusive; x = no result shown.

SMILES | Chronic BCR inh | KCNH2 3.1 inh | LDHA inh | KCNH2 WT inh | ClpP mod | ALOX12 inh
Cc1cccc2c(C(=O)O)cc(-c3ccco3)nc12 | x | x | 6 | x | x | 8.9µM*
Cc1ccccc1Oc1ncnc2oc(-c3ccccc3)cc12 | -4% | -7 | -1 | 5 | 32µM* | 0%
CCC(=O)Nc1cc(C)ccc1NC(=O)c1cccs1 | x | x | -31* | x | x | 0%
Cc1cc(N/N=C/c2c[nH]c3ccccc23)c2ccccc2n1 | -2% | 10 | -15 | -6 | x | 16%
CCn1c(SCC(=O)N(C)Cc2ccc(-c3ccc(Cl)cc3)o2)nnc1C1CC1 | x | x | 5 | x | x | u
Cc1ccc(N=c2ssnc2Cl)cc1 | 1% | 0 | -8 | -2 | 0% | 1.6µM*
c1ccc(N2CCN(c3ccc4nncn4n3)CC2)nc1 | 2% | -184* | -13 | 19 | 2% | u
O=C(NCC(O)CO)c1ccc2[nH]c3ccccc3c2c1 (stereo not drawn) | u | -1 | -4 | -1 | 28µM* | -7%
CCCCOC(=O)Nc1nnc(/C=C/c2ccc(OC)cc2)s1 | -1% | -2 | -7 | -10 | 32µM* | -15%
CCOC(=O)c1c(-c2ccc(F)cc2)csc1/N=C/N(C)C | -5% | 12 | 2 | 3 | 25µM* | -3%
COCCN1C[C@H]2CN(Cc3ccc(C(=O)O)cc3)CCN2C1=O | x | x | x | x | x | 28µM*
COc1ccc(CCCC(=O)NC2CCCCC2C)c(C)c1 (stereo not drawn) | 1% | -3 | -15 | -4 | -1% | 8.9µM*
Fc1ccc2[nH]c(-c3cccs3)cc2c1 | x | x | 7 | x | 11µM* | 2%
CC(=O)c1ccc(NC(=O)C(C)Sc2ccccc2C(=O)O)cc1 (stereo not drawn) | x | x | 10 | x | x | 16%
O=C(Nc1ccccc1)N1CCCC(c2nn(-c3ccc(Cl)cc3)c(=O)[nH]2)C1 (stereo not drawn) | x | x | x | x | x | 3%
O=C(/C=C1\NC2(CCCC2)Cc2ccccc21)C(=O)N/N=C/c1ccccc1O | u | -85* | -1 | -22 | 1% | -6%
C/C(=C\c1ccsc1)C1Nc2cccc3cccc(c23)N1 | x | x | 2 | x | x | x
CCOc1ccc2oc(-c3ccccc3)c(C(=O)O)c2c1 | u | -9 | -3 | -4 | -5% | u
O=C(c1ccccc1)N1CCCC(n2cc(-c3nc(-c4ccccc4)no3)nn2)C1 (stereo not drawn) | x | x | x | x | x | 3%
CC1=C(C)C(C)=C(C#N)C(=C(C#N)C#N)N1 | u | 4 | -6 | 2 | x | 1.1µM*
Cc1ccc(-c2n[nH]c(=S)n2Cc2ccccc2)cc1 | 6% | 10 | -12 | 2 | -26% | 40µM*
NC(=S)NNC(=O)Nc1ccc(Cl)c(Cl)c1 | -1% | 3 | -1 | -13 | 22µM* | u
COc1ccc(OC)c(/C=N/N(C)c2ccccc2)c1 | u | -2 | -4 | 1 | 1% | u

Screening data deposited in PubChem BioAssay by National Center for Advancing Translational Sciences (NCATS).
